About 83,000 compounds went through this panel and 20% of them were active in at least one assay; those are over-represented in the sample as a whole.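 In brief: 96-well plates, 48 h treatment, single concentration, percent growth endpoint.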 The source made the active and inactive calls. How the source made its calls: active means growth percent below 10; inactive means the rest.
What was measured:
Assay in all cases: NCI-60 one-dose screen, 48 h (100 = growth as untreated, 0 = no growth, -100 = all killed)
Conditions in all cases: 10 µM unless noted
[1] = tested on: T-47D breast
[2] = tested on: MDA-MB-435 melanoma
[3] = tested on: SW-620 colon
[4] = tested on: MCF7 breast
[5] = tested on: HCT-116 colon
[6] = tested on: HCC-2998 colon
[7] = tested on: KM12 colon
[8] = tested on: BT-549 breast

Measured: growth

C#Cc1nc(Nc2cc(C)[nH]n2)c2ccccc2n1
active: [1] -36.8% | [2] -75.5% | [3] -25.6% | [4] -25.8% | [5] -12.7% | [6] -91% | [7] -73.1%

C[C@@H]1CC[C@@H]2[C@@H]1[C@H](OC(=O)/C=C/c1ccccc1)[C@]1(c3ccccc3)C[C@@H](OC(=O)CO)[C@@]2(C)O1
inactive: [1] 89.5% | [2] 99.2% | [3] 96.6% | [4] 84.3% | [5] 89.5% | [6] 99.4% | [7] 96%

CC/C(=C(\c1ccccc1)c1ccc(OCCNC)cc1)c1ccccc1
active: [8] -91.2% | [2] -93.8% | [3] -57.6% | [4] -95.8% | [5] -96% | [6] -99.7% | [7] -77.7%

CCCCCCCCCCCCCCCCNCCC[C@@H](C)[C@H]1CC[C@H]2[C@@H]3[C@H](OCCCN)C[C@@H]4C[C@H](OCCCN)CC[C@]4(C)[C@H]3C[C@H](OCCCN)[C@]12C
active: [1] -20.9% | [2] -28.3% | [3] -25.3% | [4] -44.3% | [5] -16.6% | [6] -32.4% | [7] -24.3%

Cc1cc2c(cc1C)NC1=C(N2)OC(c2c3ccccc3cc3ccccc23)C1=O (stereo unspecified)
active: [8] 0.106% | [2] -7.13% | [4] 5.73% | [5] -5.82% | [6] 7.57% | [7] 9.94%
inactive: [3] 19.3%

O=C1C=CC(Nc2ccccc2[N+](=O)[O-])C1Nc1ccccc1[N+](=O)[O-] (stereo unspecified)
inactive: [7] 58.3%
active: [8] -58.7% | [2] 8.78% | [3] -71.6% | [4] -77.3% | [5] -89.5% | [6] 6.76%

COc1ccccc1-c1ccc2c(N)c(C(=O)c3ccc4c(c3)OCO4)sc2n1
active: [2] 2.68%
inactive: [8] 71.4% | [3] 42.2% | [4] 36.3% | [5] 42.4% | [6] 71.4% | [7] 53.8%

NC(=S)N/N=C/c1cc(-c2cccc(N)c2)ccn1
inactive: [1] 10.8% | [2] 32.9% | [3] 35.6% | [4] 21.9% | [5] 28.4% | [7] 30%

CN1CCN(Cc2ccc(NC(=O)c3cncc(C#Cc4cnc(N)c5cccnc45)c3)cc2C(F)(F)F)CC1
active: [2] 7.67% | [3] 1.78% | [5] 3.52% | [7] 8.81%
inactive: [1] 26.2% | [4] 26.8% | [6] 30.2%

Cc1cc(Cl)ccc1Nc1nc(C(F)(F)F)ccc1C(=O)N/N=C/c1ccc(F)cc1
inactive: [1] 28.4% | [2] 31.9% | [3] 12.7% | [6] 12.4%
active: [4] -15.2% | [5] 8.67% | [7] 7.78%

O=[N+]([O-])c1cccc(-c2nc3sccn3c2-c2ccnc(NCCCNS(=O)(=O)c3ccc(F)cc3)n2)c1
inactive: [3] 18.3% | [6] 58.3%
active: [1] -12.1% | [2] 1.66% | [4] -8.37% | [5] 4.43% | [7] 0.995%

CCOC(=O)C12CCCC1=CC(=O)CC2 (stereo unspecified)
inactive: [8] 110% | [2] 112% | [3] 109% | [4] 101% | [5] 105% | [6] 105% | [7] 106%

CC(C)(C)n1cc(-c2ccnc(NCCNS(=O)(=O)c3ccccc3)c2)c(-c2cccc(O)c2)n1
inactive: [1] 24.3% | [2] 68.3% | [3] 16.2% | [4] 36.5% | [5] 47.2% | [6] 47.5% | [7] 42.8%

Cc1ccc2c(NCCCN(C)C)c3c(C)nn(C)c3nc2c1
active: [4] 5.14%
inactive: [1] 44.8% | [2] 37.1% | [3] 23.5% | [5] 20.2% | [6] 59.3% | [7] 32.8%

C=C(CN1CCN(c2cccc(C(F)(F)F)n2)CC1)c1ccc(C(=O)Nc2ccccc2N)cc1
inactive: [8] 22.8% | [3] 55.2% | [5] 15.5%
active: [2] -9.74% | [4] 1.51% | [6] -41% | [7] -3.75%

N#Cc1ccc(NC(=O)Nc2ccc(Cc3ccc(NC(=O)Nc4ccc(C#N)cc4)cc3)cc2)cc1
active: [2] 7.5% | [4] 6.82%
inactive: [8] 20.7% | [3] 34% | [5] 18.8% | [6] 40.1% | [7] 18.7%

CCN(CC)c1ccc(/C=C/C2=[N+](C)c3ccccc3C2(C)C)cc1
active: [2] -1.89% | [4] 4.72% | [7] -28%
inactive: [1] 14% | [3] 15.4% | [5] 13.1% | [6] 24.1%

CN1Cc2c(cc(CN3CCCCC3)n2C)C(c2ccc(Br)cc2)C1 (stereo unspecified)
inactive: [8] 83.1% | [2] 65.5% | [3] 90.8% | [4] 71.8% | [5] 61.8% | [6] 84.2% | [7] 94.5%

COc1ccc(-c2cnoc2-c2cc(OC)c3c(c2)OCCO3)cc1
inactive: [3] 19.5% | [4] 12.4%
active: [8] 3.85% | [2] -27.9% | [5] -12.3% | [6] 8.32% | [7] 3.62%

CCNS(=O)(=O)c1ncnc2nc[nH]c12
inactive: [1] 104% | [2] 101% | [3] 101% | [4] 102% | [5] 117% | [6] 114% | [7] 119%

CCOc1ccc(Nc2nc(-c3c(C)nc4ncccn34)cs2)cc1
inactive: [8] 20.6% | [3] 24.6% | [4] 15% | [6] 23.4%
active: [2] -41% | [5] 2.95% | [7] 6.58%
